In PubChem BioAssay (NCATS):
Inconclusive results are not listed. Where a call stands in place of a potency, no number is given. Active and inactive are the calls of the source. Calls come from the whole dose curve; as a rule, active = well fitted curve in the direction sought with a large enough effect; inconclusive = small, poorly fitted or top-dose-only effect, or another doubt; inactive = no such curve, though single readings can be large; an effect the other way counts as inactive or inconclusive.

Experiments:
[1] = system: Zika virus NS2B-NS3 protease; experiment: Primary screen GU AMC qHTS for Zika virus inhibitors (AID 1347154); note: nearly all actives have a fitted effect of over 70% in size
In short: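 Unlinked Zika NS2B hydrophilic domain–NS3 protease complex at 25 nM in 10 mM Tris-HCl pH 8.0, 0.01% Tween 20, with an AMC peptide substrate. Fluorescence change (340/450 nm) over 15 min at room temperature, normalized to controls, fitted to 4-parameter Hill.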

[2] = Confirmatory screen GU Rhodamine qHTS for Zika virus inhibitors qHTS (AID 1347157); note: nearly all actives have a fitted effect of over 70% in size; note: potency is the fitted concentration of half-maximal effect
In short: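 Noncovalent NS2B hydrophilic domain/NS3 protease complex (25 nM final) in 10 mM Tris-HCl pH 8.0, 0.01% Tween 20, preincubated 15 min with compounds (up to 114 microM), then 1.5 microM Rhodamine110 substrate. Fluorescence change over 15 min fitted to 4-parameter Hill.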

[3] = Confirmatory screen NINDS Rhodamine qHTS for Zika virus inhibitors (AID 1347161);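 note: purified Zika NS2B-NS3 protease with linked NS2B cofactor domain and Rhodamine110 peptide substrate; nearly all actives have a fitted effect of over 60% in size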
In short: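 Enzyme (25 nM, linked NS2B-NS3) was preincubated 15 min with compound in 10 mM Tris-HCl pH 8.0, 0.01% Tween 20. Rhodamine110 substrate (1.5 microM) was then added and fluorescence read at start and after 15 min.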

[4] = ZIKV-mCherry secondary qHTS for Zika virus inhibitors (AID 1347158); note: top concentration of the series differs between compounds
In short: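 Vero cells (5,000/well) were given compound, then infected with ZIKV-mCherry at MOI 1 for 48–72 h at 37 °C. After PFA fixation and Hoechst staining, imaging gave percent mCherry-positive cells. The positivity threshold was RFU above 450, 3 SD over negative controls.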

[5] = Vero cells viability qHTS for Zika virus inhibitors (AID 1347167)
In short: (§1)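 Cells seeded at 2.5 x 10^5 cells/mL in DMEM with 4% FBS and attached overnight at 37 degrees C, then exposed to compound for 24 to 48 hours. Viability read as ATP content by CellTiter Glo luminescence.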

[6] = HepG2 cells viability qHTS for Zika virus inhibitors (AID 1347168)
In short: as §1

[7] = system: Zika virus NS2B-NS3 protease (linked); experiment: 384 well plate NINDS AMC confirmatory qHTS for Zika virus inhibitors (AID 1347163); details: Recombinant NS2B-NS3 protease, Ac-VKTGKR-AMC fluorescence; note: potency is the fitted concentration of half-maximal effect; nearly all actives have a fitted effect of over 50% in size
In short: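 Linked NS2B-NS3 protease (final 5 nM, 30 nM or 60 nM) was preincubated with compounds (final up to 1 mM) for ~15 minutes. Ac-VKTGKR-AMC substrate (final 30 microM) then reacted for 25 minutes at room temperature in the dark. Fluorescence (ex 355/em 460 nm) was normalized to no-enzyme and no-inhibitor controls.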

[8] = OV-KATE Cancer Cell Toxicity qHTS against the NCATS CANVASS Library (AID 1347345)
In short: (§2)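 Cells were seeded at 1000 per well, allowed 4 h at 37 degrees C/5% CO2, then pin-treated with an 11-point compound series. After 72 h, viability was read as CellTiter-Glo luminescence following 15min at room temperature.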

[9] = HPAF-II Cancer Cell Toxicity qHTS against the NCATS CANVASS Library (AID 1347346); note: nearly all actives have a fitted effect of over 55% in size
In short: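 HPAF-II cells at 1000 cells/well were treated with an 11-point concentration series for 72 hours at 37 degrees C. Viability read by CellTiter-Glo luminescence.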

[10] = OV-SAHO Cancer Cell Toxicity qHTS against the NCATS CANVASS Library (AID 1347348); note: nearly all actives have a fitted effect of over 55% in size
In short: as §2

[11] = Panc-1005 Cancer Cell Toxicity qHTS against the NCATS CANVASS Library (AID 1347349); note: nearly all actives have a fitted effect of over 60% in size
In short: as §2

[12] = U-118MG Cancer Cell Toxicity qHTS against the NCATS CANVASS Library (AID 1347351); details: outcome: dose series up to 38.3 µM
In short: as §2

[13] = Tertiary RLuc qRT-PCR qHTS assay for Zika virus inhibitors (AID 1347169); note: nearly all actives have a fitted effect of over 55% in size; note: potency is the fitted concentration of half-maximal effect
In short: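 Orthogonal cell-based readout: luminescence measured 1-1.5 hrs after adding live-cell Renilla substrate to Vero cells that had been infected with ZIKV-RLuc (MOI 1-2) post-compound, incubated 48-72 hrs at 37 degrees C.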

[14] = system: Zika virus NS2B-NS3 protease (linked construct); experiment: 384 well plate NINDS Rhodamine confirmatory qHTS for Zika virus inhibitors (AID 1347164);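 note: fluorescence from protease cleavage of Ac-LKRR-rhodamine 110 substrate; nearly all actives have a fitted effect of over 65% in size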; note: potency is the fitted concentration of half-maximal effect
In short: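 Fluorescence at 485/538 nm was measured 25 minutes after adding 10 microM Ac-LKRR-Rd substrate, in the dark at room temperature. The protease (5, 30 or 60 nM final) had been preincubated ~15 minutes with compound; aprotinin as control.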

[15] = UWB1.289 Cancer Cell Toxicity qHTS against the NCATS CANVASS Library (AID 1347347); note: nearly all actives have a fitted effect of over 60% in size
In short: as §2

[16] = SW1088 Cancer Cell Toxicity qHTS against the NCATS CANVASS Library (AID 1347350); details: SW1088 viability, CellTiter-Glo luminescence, 72 h; at 38.3 µM (top of the series); note: nearly all actives have a fitted effect of over 75% in size
In short: as §2

Q: For `Nc1ncnc2c1ncn2[C@@H]1O[C@H](CO)C[C@@H]1O`, which Potency [1] is on record?
A: The Potency was “inactive”.

Q: With `Cc1[nH]c(C=C2C(=O)Nc3ccc(S(=O)(=O)Cc4c(Cl)cccc4Cl)cc32)c(C)c1C(=O)N1CCC[C@H]1CN1CCCC1` as the compound, how does the Potency [1] read?
A: The Potency was “inactive”.

Q: For `CN(C)Cc1cccc(N=C(c2ccccc2)c2c(O)[nH]c3cc(C(=O)N(C)C)ccc23)c1`, which Potency [1] is on record?
A: The Potency was “inactive”.

Q: Which Potency [1] does the source give for `CC1(C)O[C@H]2C[C@@H]3[C@H]4CCC5=CC(=O)C=C[C@]5(C)[C@@]4(F)[C@@H](O)C[C@]3(C)[C@]2(C(=O)CO)O1` here?
A: Its Potency is “inactive”.

Q: With `CCOC(=O)O[C@]1(C(=O)OCCl)CC[C@@H]2[C@H]3CCC4=CC(=O)C=C[C@]4(C)[C@@H]3[C@@H](O)C[C@@]21C` as the compound, how does the Potency [1] read?
A: The Potency was “inactive”.

Q: With `O=C(O)Cc1cccc2ccccc12` as the compound, how does the Potency [1] read?
A: Its Potency is “inactive”.

Q: For `Oc1ccc(C2=Cc3ccc(O)cc3OC2)cc1`, which Potency [1] is on record?
A: The Potency was “inactive”.

Q: With `COC(=O)C1=CO[C@@H](O)[C@@H]2C(CO)=CC[C@@H]12` as the compound, how does the Potency [1] read?
A: The Potency was “inactive”.

Q: With `N#CC1(c2ccc(NC(=O)c3cccnc3NCc3ccncc3)cc2)CCCC1` as the compound, how does the Potency [1] read?
A: Its Potency is “inactive”.

Q: What does the source list for `O=c1c(O)c(-c2ccc(O)cc2)oc2cc(O)cc(O)c12`?
A: Potency [2]: inactive; Potency [3]: inactive

Q: With `C[C@H](NC(=O)C(=O)Nc1ccccc1C(C)(C)C)C(=O)N[C@@H](CC(=O)O)C(=O)COc1c(F)c(F)cc(F)c1F` as the compound, how does the outcome [4] read?
A: The outcome was “inactive”.

Q: What about the Potency [5] of the same compound?
A: The Potency was “inactive”.

Q: And the outcome [6]?
A: Its outcome is “inactive”.

Q: Which results are given for `O=c1cc(-c2ccccc2)oc2cc(O)c(O)c(O)c12`?
A: outcome [4]: inactive; Potency [7]: 141 µM (active); Potency [5]: inactive; outcome [6]: inactive; outcome [8]: inactive; outcome [9]: inactive; outcome [10]: inactive; outcome [11]: inactive; outcome [12]: inactive

Q: Which Potency [3] does the source give for `NC(=O)c1cccc2[nH]c(-c3ccc([C@H]4CCCN4)cc3F)nc12` here?
A: The Potency was “inactive”.

Q: What about the Potency [5] of the same compound?
A: Its Potency is “inactive”.

Q: And the outcome [6]?
A: Its outcome is “inactive”.

Q: What about the Potency [13] of the same compound?
A: The Potency was “inactive”.

Q: For `CC(=O)Nc1ccc([C@H](C)C(=O)Nc2ncc(C(C)C)s2)cc1`, which Potency [7] is on record?
A: Its Potency is 112 µM (active).

Q: And the Potency [5]?
A: Its Potency is “inactive”.

Q: And the outcome [6]?
A: Its outcome is “inactive”.

Q: What about the Potency [13] of the same compound?
A: The Potency was 1.04 µM (active).

Q: For `CC(C)(C)OC(=O)N[C@H]1CCCCCC=C[C@@H]2C[C@@]2(C(=O)NS(=O)(=O)C2CC2)NC(=O)[C@@H]2C[C@@H](OC(=O)N3Cc4cccc(F)c4C3)CN2C1=O`, which Potency [2] is on record?
A: The Potency was 49.4 µM (active).

Q: With `O=C(O)c1c(Cl)c(Cl)c(Cl)c(Cl)c1-c1c2cc(I)c(=O)c(I)c-2oc2c(I)c(O)c(I)cc12` as the compound, how does the Potency [2] read?
A: The Potency was “inactive”.

Q: What about the Potency [13] of the same compound?
A: The Potency was “inactive”.

Q: For `Cc1cc(OCCCc2c(C(=O)O)n(Cc3cccnc3)c3c(-c4c(COc5ccc(N6CCN([S+](C)(=O)[O-])CC6)cc5)nn(C)c4C)cccc23)cc(C)c1Cl`, which Potency [7] is on record?
A: Its Potency is 31.6 µM (active).

Q: For `CN(C)c1cc(NC(=O)CNC(C)(C)C)c(O)c2c1C[C@@H]1C[C@H]3[C@H](N(C)C)C(=O)C(C(N)=O)=C(O)[C@@]3(O)C(=O)C1=C2O`, which Potency [14] is on record?
A: Its Potency is “inactive”.

Q: What about the Potency [13] of the same compound?
A: The Potency was “inactive”.

Q: Which Potency [14] does the source give for `NC(=O)c1ccc2nc(-c3ccc(Oc4ccc(Cl)cc4)cc3)[nH]c2c1` here?
A: Its Potency is 251 µM (active).

Q: What does the source list for `COC(=O)[C@@H]1[C@H]2C[C@H]3c4[nH]c5ccccc5c4CCN3C[C@@H]2CC[C@@H]1O`?
A: outcome [8]: inactive; outcome [9]: inactive; outcome [15]: inactive; outcome [10]: inactive; outcome [11]: inactive; outcome [16]: inactive; outcome [12]: inactive

Q: Which results are given for `O=C(O)C(O)Cc1ccc(O)c(O)c1` (stereo unspecified)?
A: outcome [8]: inactive; outcome [9]: inactive; outcome [15]: inactive; outcome [10]: inactive; outcome [16]: inactive; outcome [12]: inactive
